According to the supplement of paper PMC7393113:
± gives the standard deviation of the averaged measurements.

Each compound was assayed on iBMDM (immortalised mouse bone-marrow-derived macrophages), LPS-stimulated (assay: mitochondrial superoxide (MitoSOX fluorescence) fold increase over unstimulated control; higher = more LPS-induced mitochondrial ROS (less inhibition)). Conditions: inhibitor concentration: 500 nM; LPS: 100 ng/ml; time after LPS: 4 h.
In short: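 Mitochondrial superoxide values are mean fold induction compared with untreated macrophages. Triplicate wells of immortalised mouse bone-marrow-derived macrophages in phenol-red-free 1% FCS/DMEM received kinase inhibitors (500 nM) for 30 min, then 1 μM MitoSox for 10 min, then LPS (100 ng/ml). Fluorescence (510/580 nm) was taken every 60 min for 4 h.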

| SMILES | mitochondrial superoxide |
| --- | --- |
| CCN1CCN(Cc2ccc(-c3cc4c(N[C@H](C)c5ccccc5)ncnc4[nH]3)cc2)CC1 | 1.25 ± 0.081 |
| C#Cc1cccc(Nc2ncnc3cc(OCCOC)c(OCCO)cc23)c1 | 1.3 ± 0.14 |
| CNC(=O)c1cc(Oc2ccc(NC(=O)Nc3ccc(Cl)c(C(F)(F)F)c3)cc2)ccn1 [Sorafenib] | 1.66 ± 0.029 |
| C=CC(=O)Nc1cc2c(Nc3ccc(F)c(Cl)c3)ncnc2cc1OCCCN1CCOCC1 [Canertinib (CI-1033)] | 1.87 ± 0.084 |
| N#C/C(=C(/N)Sc1ccc(N)cc1)c1ccccc1C(F)(F)F | 1.506 ± 0.0063 |
| COc1cc2nccc(Oc3ccc(NC(=O)NC4CC4)c(Cl)c3)c2cc1C(N)=O [Lenvatinib (E7080)] | 1.73 ± 0.15 |
| CC(=O)c1c(C)c2cnc(Nc3ccc(N4CCNCC4)cn3)nc2n(C2CCCC2)c1=O | 1.49 ± 0.03 |
| NC(=O)Nc1sc(-c2ccc(F)cc2)cc1C(N)=O | 1.33 ± 0.06 |
| C=CC(=O)Nc1ccc2ncnc(Nc3cccc(Br)c3)c2c1 | 1.3 ± 0.061 |
| Cc1cnc(Nc2ccc(OCCN3CCCC3)cc2)nc1Nc1cccc(S(=O)(=O)NC(C)(C)C)c1 | 1.42 ± 0.22 |
| NC(=O)Nc1cc(-c2cccc(F)c2)sc1C(=O)N[C@H]1CCCNC1 | 1.25 ± 0.1 |
| O=C1NC(=O)C(=Cc2ccc(-c3ccc(F)cc3)o2)S1 (stereo in doubt) | 1.65 ± 0.081 |
| CC(C)n1nc(-c2cc3cc(O)ccc3[nH]2)c2c(N)ncnc21 | 1.28 ± 0.063 |
| CNC(=O)c1ccccc1Nc1nc(Nc2ccc(N3CCOCC3)cc2OC)ncc1Cl | 1.23 ± 0.081 |
| CN(C)CCOc1ccc(-c2nc(-c3ccncc3)c(-c3ccc4c(c3)CC/C4=N\O)[nH]2)cc1 | 1.31 ± 0.083 |
| COc1cc2ncnc(Oc3cccc(NC(=O)Nc4cc(C(C)(C)C(F)(F)F)on4)c3)c2cc1OC | 1.59 ± 0.025 |
| O=c1cc(N2CCOCC2)oc2c1ccc1ccccc12 | 1.17 ± 0.062 |
| COc1cc(Nc2ncc(F)c(Nc3ccc4c(n3)NC(=O)C(C)(C)O4)n2)cc(OC)c1OC | 1.28 ± 0.11 |
| Cc1c(Cn2c(C)nc3c(C(=O)O)cc(N4CCOCC4)cc32)cccc1C(F)(F)F | 1.61 ± 0.048 |

| SMILES | mitochondrial superoxide |
| --- | --- |
| Cc1nc(NC(=O)N2CCC[C@H]2C(N)=O)sc1-c1ccnc(C(C)(C)C(F)(F)F)c1 | 1.7 ± 0.057 |
| CCN(CCO)CCCOc1ccc2c(Nc3cc(CC(=O)Nc4cccc(F)c4)[nH]n3)ncnc2c1 [Barasertib (AZD1152-HQPA)] | 1.44 ± 0.13 |
| COc1cc2nccc(Oc3ccc(NC(=O)Nc4cc(C)on4)c(Cl)c3)c2cc1OC [Tivozanib (AV-951)] | 1.24 ± 0.024 |
| CC(C)CC(=O)Nc1n[nH]c2c1CN(C(=O)C1CCN(C)CC1)C2(C)C | 1.27 ± 0.079 |
| NC(=O)c1ccc(N(C(N)=O)c2c(F)cccc2F)nc1-c1ccc(F)cc1F | 1.327 ± 0.0024 |
| Cc1ccc(NC(=O)c2ccc(CN3CCN(C)CC3)cc2)cc1Nc1nc(-c2cccnc2)cs1 [Masitinib (AB1010)] | 1.72 ± 0.12 |
| OCCn1cc(-c2cnc3nnn(Cc4ccc5ncccc5c4)c3n2)cn1 | 1.498 ± 0.0039 |
| Cc1[nH]c(/C=C2\C(=O)Nc3ccccc32)c(C)c1CCC(=O)O [TSU-68 (SU6668, Orantinib)] | 2.16 ± 0.12 |
| COc1ccc(-c2cc3c(C)nc(N)nc3n([C@H]3CC[C@H](OCCO)CC3)c2=O)cn1 | 1.74 ± 0.049 |
| Cc1c(CN2CCN(C(=O)[C@H](C)O)CC2)sc2c(N3CCOCC3)nc(-c3cnc(N)nc3)nc12 | 1.5 ± 0.061 |
| CCCCOc1c(C(=O)c2c(F)cc(C)cc2F)c[nH]c2nncc1-2 | 1.37 ± 0.036 |
| C=CC(=O)Nc1cccc(Oc2nc(Nc3ccc(N4CCN(C)CC4)cc3OC)ncc2Cl)c1 | 1.68 ± 0.041 |
| CN1CCN(c2ccc3nc(-c4c(N)c5c(F)cccc5[nH]c4=O)[nH]c3c2)CC1 [Dovitinib (TKI-258, CHIR-258)] | 1.91 ± 0.073 |
| CC(=O)Nc1nc(C)c(-c2ccc(Cl)c(S(=O)(=O)NCCO)c2)s1 | 1.23 ± 0.048 |
| Cc1cc(C)nc(NS(=O)(=O)c2ccc(NC(=S)NC(=O)COc3ccc(Br)cc3Cl)cc2)n1 | 1.61 ± 0.055 |
| Cc1ccccc1-n1c(Cn2nc(-c3cccc(O)c3)c3c(N)ncnc32)nc2cccc(C)c2c1=O | 1.42 ± 0.034 |
| CCN(CC)CCCCNc1ncc2cc(-c3cc(OC)cc(OC)c3)c(NC(=O)NC(C)(C)C)nc2n1 | 1.12 ± 0.045 |
| Cc1ccc(F)c(NC(=O)Nc2ccc(-c3cccc4[nH]nc(N)c34)cc2)c1 [Linifanib (ABT-869)] | 1.83 ± 0.067 |
